This is a sample that favours compounds with a hit; in the whole collection about 0.93% have one here.
CDC25B CDK2 inh: human CDC25B-CDK2/CyclinA binding inhibition; P30305+P24941; actives 0.72% (n = 94,000); HTRF CDC25B-CDK2/CyclinA binding, anti-His/anti-Flag; active compounds read high; z-score (test concentration not listed); in the data active means z-score above about 3.2
TAR Tat displ: HIV-1 TAR-Tat binding disruption | HIV-1 TAR RNA, Tat peptide displacement FRET; active compounds read high | z-score (concentration not given with the values) | actives 0.6% (n = 100,000); active means z-score of 3 or more in at least 2 runs
Numbers without * were called inactive.

Screening COc1cccc(C2CC(=O)N3CN(Cc4ccco4)CSC3=C2C#N)c1 (stereo unspecified) returned CDC25B CDK2 inh 15* and TAR Tat displ -0.78.
`CN(C)c1ccc(CNc2n[nH]c(-c3ccco3)n2)cc1` gave CDC25B CDK2 inh 15* and TAR Tat displ 3.1.
C=CCNC(=O)c1ccc2snnc2c1 was read as CDC25B CDK2 inh -0.87 and TAR Tat displ 0.7.
Screening COc1cc(CNc2ccc3[nH]c(=O)[nH]c3c2)cc(Br)c1OCc1ccc(F)cc1 returned CDC25B CDK2 inh 7.2* and TAR Tat displ -2.9.
`CCC(C(=O)OCc1cc(=O)n2nc(C3CC3)sc2n1)c1ccccc1` (stereo unspecified) gave TAR Tat displ 0.59.
Screening CCc1ccc(Oc2c(C(F)(F)F)oc3c(CN(C)C)c(O)ccc3c2=O)cc1 returned CDC25B CDK2 inh -1.6 and TAR Tat displ 0.45.
Nc1ccc(C(=O)O)c(O)c1 (tested in a mixture with another compound) was read as TAR Tat displ 16*.
For O=C(Nc1ccccc1[N+](=O)[O-])c1ccccc1O the results were CDC25B CDK2 inh -1.2.
`COc1cccc2c1Oc1nc(-c3cc(Br)ccc3O)[nH]c(=O)c1C2` gave CDC25B CDK2 inh -0.82 and TAR Tat displ 18*.
COc1cc(-c2nc3cc(C)ccn3c2Nc2ccc3c(c2)OCCO3)ccc1O was read as CDC25B CDK2 inh -2.5 and TAR Tat displ -2.
`CCC(=O)Nc1nc2c(s1)CC(C(C)(C)C)CC2` (stereo unspecified) gave CDC25B CDK2 inh 1.5 and TAR Tat displ 0.69.
For COC(=O)c1cc2sccc2n1CC(=O)N(C)c1ccccc1 the results were CDC25B CDK2 inh -1.2 and TAR Tat displ 1.1.
For CC(C)CC(NS(=O)(=O)c1ccc2c(c1)oc(=O)n2C)C(=O)NC1CCCCCCC1 (stereo unspecified) the results were CDC25B CDK2 inh -0.58.
COc1cc2ncc(S(=O)(=O)c3ccccc3)c(N3CCCCC3)c2cc1OC was read as CDC25B CDK2 inh 5.9* and TAR Tat displ -0.26.
`COc1cccc(-c2nc3c(c(=O)[nH]2)Cc2cc(Cl)ccc2O3)c1O` gave CDC25B CDK2 inh -0.74 and TAR Tat displ 4.9*.
Screening COc1cc(C2CC(=O)N3CN(Cc4ccco4)CSC3=C2C#N)ccc1O (stereo unspecified) returned CDC25B CDK2 inh 4.9* and TAR Tat displ -0.81.
Screening Cc1cc2c(N)cccc2nn1 returned CDC25B CDK2 inh 17*.
`CCOc1ccccc1C1C2=C(CC(C)(C)CC2=O)Nc2nc(SCC(=O)c3ccccc3)nn21` (stereo unspecified) gave CDC25B CDK2 inh -2.5 and TAR Tat displ 0.87.
`CCNc1cc(N2CCN(C(=O)c3ccco3)CC2)c2noc3c2c1C(=O)c1ccccc1-3` gave CDC25B CDK2 inh -1.6 and TAR Tat displ 2.6.
`Cc1cc(O)c2c(c1O)C(=O)c1c(O)cc(C)c(O)c1C2=O` gave TAR Tat displ 0.53.
Screening O=C1C[C@@H](c2ccc(O)cc2)Oc2cc(O)cc(O)c21 returned TAR Tat displ 2.9.
For N#CCCNS(=O)(=O)c1ccc(Cl)c(N)c1 the results were CDC25B CDK2 inh -1.9.
For Cc1ccccc1C(=O)Nc1nc(SCc2ccc(Cl)cc2)n[nH]1 the results were CDC25B CDK2 inh -1.7.
Screening Cc1ccc(-c2csc(Nc3ccc(S(N)(=O)=O)cc3)n2)cc1 returned CDC25B CDK2 inh -0.94 and TAR Tat displ 2.
Screening COc1ccc(N2CSC3=C(C#N)C(c4ccc(Br)cc4)CC(=O)N3C2)c(OC)c1 (stereo unspecified) returned CDC25B CDK2 inh 2.4 and TAR Tat displ 0.32.
For CCNC(=O)N1CCc2cc(S(=O)(=O)N3CCc4ccccc4C3)ccc21 the results were TAR Tat displ 0.51.
`O=C(Nc1ccc(Cl)c(Cl)c1)Nn1cnnc1` gave CDC25B CDK2 inh 18*.
C/C(CC(C)(C)Nc1ccccc1)=N\O was read as CDC25B CDK2 inh 14*.
`COc1ccccc1-n1cnc2cc(NCc3ccco3)ccc21` gave CDC25B CDK2 inh 6.2 and TAR Tat displ -0.57.
`CN1CCN(c2ccc(CNC(=O)C3CCCCC3)cc2)CC1` gave CDC25B CDK2 inh -2.3.
CCN(CC)CCNC(=O)c1ccc2c(=O)[nH]c3c(C(=O)NC(C)C)sc(=S)n3c2c1 was read as TAR Tat displ 6.4*.
CCC(C)N1C(=O)c2cc3occc3n2CC1(C)C(=O)NC1CCC(C)CC1 (stereo unspecified) was read as TAR Tat displ 5.3.
CCCCc1c(C)nc(N2CCN(c3ccccc3)CC2)[nH]c1=O was read as TAR Tat displ -0.35.
`Cc1c(C(=O)O)sc2ncnc(Nc3ccccc3)c12` gave TAR Tat displ -8.3.
COc1cc2nc(N3CCN(C(=O)c4ccco4)CC3)nc(N)c2cc1OC was read as CDC25B CDK2 inh -1.4 and TAR Tat displ 2.2.
`O=C1Nc2cc(Cl)ccc2SC2CCCCC2O1` (stereo unspecified) gave CDC25B CDK2 inh 20*.
O=C(O)c1ccc2c(c1)[C@@H]1C=CC[C@@H]1[C@H](c1cccc(C(F)(F)F)c1)N2 was read as CDC25B CDK2 inh -0.52.
OC(COc1cccc2cccnc12)Cn1c2ccccc2c2ccccc21 (stereo unspecified) was read as CDC25B CDK2 inh -0.9 and TAR Tat displ -1.6.
`COc1ccc(-n2c(=O)[nH]c(=O)c3sc(N)nc32)cc1` gave CDC25B CDK2 inh 0.15 and TAR Tat displ 7.3*.
For CCOCCCNc1cc(N2CCOCC2)c2noc3c2c1C(=O)c1ccccc1-3 the results were CDC25B CDK2 inh 0.63 and TAR Tat displ 6.8*.
COC(=O)c1sccc1NC(=O)Cc1cccs1 was read as CDC25B CDK2 inh -1.3.
C=CCOc1c(Cl)cc(CNc2ccc3[nH]c(=O)[nH]c3c2)cc1OC was read as CDC25B CDK2 inh -0.61 and TAR Tat displ 1.6.
For CSc1nc2c(c(Nc3cccc(O)c3)n1)CCC2 the results were CDC25B CDK2 inh 1.2 and TAR Tat displ 0.11.
O=C(Nc1cccc(O)c1)c1cccc(N2C(=O)c3cccc([N+](=O)[O-])c3C2=O)c1 was read as CDC25B CDK2 inh 5.1*.
`O=C1c2ccncc2C(=O)N1CCc1ccc(Cl)cc1` gave TAR Tat displ 1.
For O=c1c(-c2ccc(O)cc2)coc2cc(O)cc(O)c12 the results were CDC25B CDK2 inh -2.5 and TAR Tat displ 3.1.
Screening CCc1cc2c3c([nH]c2cc1S(=O)(=O)Nc1cccc(SC)c1)CCCC3=O returned TAR Tat displ 0.47.
For COc1cccc(C[C@H]2NC[C@H](O)[C@H]2OC(C)=O)c1 the results were TAR Tat displ 3.8*.
Screening CN1CCc2cc(NC(=O)Nc3cccnc3)ccc21 returned CDC25B CDK2 inh 23*.
